# Assay results from ChEMBL document CHEMBL1157539, “Thousands of chemical starting points for antimalarial lead identification” (Nature, 2010).
# Columns and labels:
# Assay type in all cases: functional
# [1] = system: Plasmodium falciparum; test: GSK_TCMDC: Inhibition of Plasmodium falciparum 3D7 in whole red blood cells, using parasite LDH activity as an index of growth. Test compounds present at 2uM
# [2] = system: Plasmodium falciparum; test: GSK_TCMDC: Inhibition of Plasmodium falciparum Dd2 in whole red blood cells, using parasite LDH activity as an index of growth. Test compounds present at 2uM
# [3] = system: HepG2; test: GSK_TCMDC: Percent inhibition of human HepG2 cell line. Test compounds present at 10uM.
Compound,Inhibition [1],Inhibition [2],Inhibition [3]
CC[C@H](NC(=O)c1c(CN2CCC(N3CCCCC3)CC2)c(-c2ccccc2)nc2cc(O)ccc12)c1ccccc1,94%,13%,15%
CCCC(=O)Nc1ccc(OCCCN(Cc2ccccc2F)c2ccc(C#N)c(C(F)(F)F)c2)cc1,89%,93%,7%
COCCNCc1ccc(-c2ccc3c(Nc4ccc(Cl)cc4F)ccnc3c2)o1,100%,100%,15%
NCc1cccc(-c2ccccc2CNC2CCN(Cc3ccccc3)CC2)c1.O=C(O)C(F)(F)F,94%,4%,0%
CN(C)CCOc1cc(NC(=O)Nc2cccc3c(-c4ccncc4)cccc23)ccc1I.Cl,100%,28%,20%
COc1ccc(Cl)cc1-c1nc(C(=O)NCCN2CCCCC2)c(C(C)C)s1.O=C(O)C(F)(F)F,100%,37%,14%
C=CCc1ccc(C2CCN(CCCCNC(=O)c3ccc(NC(=O)c4ccc(Cl)cc4)cc3)CC2)cc1,100%,97%,27%
CCCN(CCC)C(=O)c1cc(C(=O)N[C@@H](Cc2ccccc2)[C@H](O)CNC(C)(C)c2cccc(OC)c2)cc(N2CCCCS2(=O)=O)c1,99%,74%,16%
Nc1c2c(nc3ccc(C(=O)Nc4ccc(Br)cc4)cc13)CCCC2,100%,99%,40%
CCCCn1c(Sc2ccc(C#N)c([N+](=O)[O-])c2)nnc1-c1cccc(Cl)c1,96%,87%,30%
Oc1ccc(-c2nc3c4cc(I)ccc4c4ccc(I)cc4c3[nH]2)cc1,98%,51%,0%
Br.CC1(C)N=C(N)N=C(N)N1OCc1cccc(C#N)c1,94%,2%,57%
O=C(O)C(F)(F)F.O=S(=O)(NCCN1CCCC1)c1ccc(-c2ccc(CN3Cc4ccccc4C3)cc2)s1,89%,18%,19%
CS(=O)(=O)NCCCNCc1cccc(-c2ccc(-c3nc4ccccc4[nH]3)s2)c1.O=C(O)C(F)(F)F,90%,0%,24%
Cl.O=c1cc(NCCCNCc2cc3ccc(Br)cc3s2)[nH]c2ccccc12,92%,8%,18%
COc1ccc(S(=O)(=O)NCCCC2CCN(CCCCCNC(=O)C=Cc3ccc(Cl)c(Cl)c3)CC2)cc1,85%,12%,24%
COc1ccc(C23Oc4cc(OC)cc(OC)c4C2(O)C2(CC3c3ccccc3)SCCCS2)cc1 (stereo not given),96%,97%,39%
C#Cc1cccc(NC(=O)[C@H](CC2CCCCC2)Nc2ccc(C#N)c3ccccc23)c1.O=C(O)C(F)(F)F,100%,99%,48%
Cc1ccccc1Nc1nc(Nc2ccccc2)c2ccccc2n1.Cl,100%,21%,19%
Cc1cccc2nc(-c3ccc(-c4cccc(CNCc5ccc(CN)cc5)c4)s3)[nH]c12.O=C(O)C(F)(F)F,99%,48%,11%

Compound,Inhibition [1],Inhibition [2],Inhibition [3]
CC(=O)c1cccc(NC(=O)NC2CCN(CCCCCNC(=O)/C=C/c3ccc(Cl)c(Cl)c3)CC2)c1,94%,1%,7%
Br.Clc1ccc(-c2nc(-c3ccncc3)c[nH]2)cc1Cl,96%,63%,1%
COCCN(CCOC)c1ncc(-c2ccsc2)c(-c2nc(C)c(C)s2)n1,96%,63%,1%
Cl.NC(=O)c1cnc2cc(-c3ccoc3)ccc2c1Nc1ccc(NC(=O)Nc2ccccc2Cl)cc1,100%,76%,39%
O=C(NCCCN1CCC(N2CCCCC2)CC1)c1ccc2nc(N3CCCCC3)sc2c1,89%,20%,11%
COc1ccc2cc(C(C)NC3CCN(c4cccc(NC(=O)c5ccncc5)c4)CC3)ccc2c1 (stereo not given),91%,6%,13%
Nc1ncnc2cc(-c3cccc(NC(=O)Nc4ccccc4)c3)sc12,94%,33%,4%
O=C(Nc1cccc(-c2cccc(-c3nc4ccccc4[nH]3)c2)c1)Nc1ccc2c(c1)OCO2,100%,57%,25%
CCCCN(CCCC)CCNC(=O)c1ccc(-c2nc3cc(Cl)ccc3[nH]2)c(OCC)c1,100%,80%,0%
c1ccc2c(NCCc3c[nH]cn3)c3ccccc3nc2c1,91%,0%,20%
O=C(NC1CCCCC1)N(CCCn1ccnc1)Cc1csc(-c2ccc(CNCc3ccccc3)cc2)n1.O=C(O)C(F)(F)F,97%,48%,5%
CC(=O)Nc1ccc(C(=O)Nc2cccc(-c3ccc(-c4nc5ccccc5[nH]4)s3)c2)cn1,100%,91%,9%
CC(C)N1CCC(N(Cc2ccc(-c3ccc(C(F)(F)F)cc3)cc2)C(=O)Cn2c(CCc3cccc(F)c3F)cc(=O)c3ccccc32)CC1.O=C(O)C(O)C(O)C(=O)O,99%,73%,50%
Cc1[nH]c(C)c(-c2ccc(OCc3cc(F)cc(F)c3)nc2)c(=O)c1Cl,97%,97%,20%
CC(C)c1ccc(NC(=O)c2ccc(CN3CCCN(Cc4cccc(Cl)c4)CC3)cc2)cc1.O=C(O)C(F)(F)F,90%,12%,45%
CN(C)C(C)(C)CN(Cc1ccc(-c2ccc(C(F)(F)F)cc2)cc1)C(=O)Cn1c(CCc2cccc(F)c2F)nc(=O)c2ccccc21.O=C(O)C(O)C(O)C(=O)O,95%,67%,64%
Cc1cc(NC(=O)c2ccco2)ccc1OC1CCN(Cc2ccc(F)cc2)C1.O=C(O)C(F)(F)F (stereo not given),96%,92%,5%
Cl.NC1=NC(Cc2ccccc2)N(c2ccc(Cl)cc2)C(N)=N1 (stereo not given),93%,4%,21%
COc1ccc(-c2ccccc2CNc2nc(NCCc3ccc(O)cc3)nc(N3CCNCC3)n2)cc1.O=C(O)C(F)(F)F,86%,3%,48%
Cc1nc(N)nc(N)c1-c1cccc(Cl)c1,88%,0%,60%

Compound,Inhibition [1],Inhibition [2],Inhibition [3]
COc1cc(CCNc2nc(NCc3cccc4ccccc34)nc(N3CCC(N)CC3)n2)ccc1O.O=C(O)C(F)(F)F,100%,59%,16%
COc1c(C2CCN(CCCCNC(=O)c3noc(-c4ccc(C#N)cc4)n3)CC2)ccc2c1CCCC2,99%,0%,32%
O=C(Nc1ccc(-c2cccc(-c3nc4cc(F)ccc4[nH]3)c2)cc1)Nc1ccc(Cl)c(Cl)c1,99%,24%,68%
CC(=O)c1nccc(C)c1N,92%,0%,10%
Br.CC1(C)N=C(N)N=C(N)N1OCCc1ccc2ccccc2c1,96%,95%,65%
CCCCCCC1(C)N=C(N)N=C(N)C1c1ccc(Cl)c(Cl)c1.Cl (stereo not given),94%,43%,18%
Cc1ccc(CN2CCN(c3cc4c(cc3Cl)CCN4C(=O)Cc3ccc(NC(=O)c4ccc(C(F)(F)F)cc4)cc3)CC2)cc1,88%,0%,15%
O=C(Nc1ccc(C(F)(F)F)cc1)c1ccc(S(=O)(=O)NC2CCN(Cc3ccccc3)C2)cc1.O=C(O)C(F)(F)F (stereo not given),100%,5%,42%
O=C(Nc1ccccc1)N(Cc1ccc(-c2cccc(CNCc3ccc4c(c3)OCO4)c2)cc1)C1CCN(Cc2ccccc2)CC1.O=C(O)C(F)(F)F,100%,65%,29%
O=C(/C=C/c1ccc(Cl)c(Cl)c1)NCCCCCN1CCCN(C(=S)Nc2ccc(Cl)c(Cl)c2)CC1,96%,0%,16%
Cc1c(N=O)cc(C(C)(C)C)c(O)c1C(=O)Nc1ccc([N+](=O)[O-])cc1Cl,100%,98%,72%
COc1ccccc1CNC(=O)c1nn(-c2ccc(Cl)cc2)c(=O)c2ccccc12,100%,80%,0%
COc1ccc(Nc2nc(N)c3cc(OC)c(OC)cc3n2)cc1OC.Cl,99%,5%,0%
Cc1cccc2nc(-c3ccc(-c4ccc(NC(=O)Nc5ccc(Cl)cc5)cc4)cc3)[nH]c12,100%,100%,52%
CC(C)(C)c1ccc(CNC(=O)/C=C/c2ccc(CNC3CCNCC3)cc2)cc1,96%,21%,6%
CNCCNCc1cccc(-c2cccc(-c3nc4cc(C(F)(F)F)ccc4[nH]3)c2)c1.O=C(O)C(F)(F)F,100%,97%,22%
O=C(Nc1cccc(-c2cccc(-c3nc4ccccc4[nH]3)c2)c1)c1ccncc1,99%,38%,27%
O=C(Nc1cccc(CN2CCCN(Cc3ncc[nH]3)CC2)c1)c1ccc2ccccc2c1.O=C(O)C(F)(F)F,100%,2%,13%
CN(C)CCN(C)Cc1ccc(-c2ccc3c(Nc4ccc(Oc5ccccc5)cc4)ccnc3c2)o1,100%,100%,5%
CC1(C)CCNc2cc(NC(=O)c3ccc(-c4ncccc4C(F)(F)F)cc3)ccc21.Cl,97%,86%,7%
